Data: PubChem BioAssay (NCATS)
Results filed as inconclusive are left out. The source made the active and inactive calls. The call rests on the fitted dose curve; in most records, active means well fitted inhibition curve with a large enough effect; inconclusive means small, poorly fitted or top-dose-only effect; inactive means flat fitted curve, though single readings scatter.

Molecular target: Calcium and integrin-binding protein 1 (Homo sapiens) (UniProt Q99828)
Test: Primary qHTS for Identification of Calcium Integrin Binding Protein 1 (CIB1) Competitor (AID 1508620);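 further: GST tagged CIB1 binding a fluorescein labelled alphaIIb integrin peptide tracer; top concentration of the series differs between compounds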
Details: CIB1-GST / FITC-alphaIIb peptide fluorescence polarization; series mostly up to 114 µM
Procedure, shortened: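 CIB1-GST (1 uM final) and compound incubated 15 min at room temperature before adding FITC-alphaIIb peptide tracer (100 nM final). Competition for binding read by fluorescence polarization (ex 480, em 540) after another 15 min at room temperature.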

Chain of Calcium and integrin-binding protein 1 (Homo sapiens) (Q99828 whole entry, looked up): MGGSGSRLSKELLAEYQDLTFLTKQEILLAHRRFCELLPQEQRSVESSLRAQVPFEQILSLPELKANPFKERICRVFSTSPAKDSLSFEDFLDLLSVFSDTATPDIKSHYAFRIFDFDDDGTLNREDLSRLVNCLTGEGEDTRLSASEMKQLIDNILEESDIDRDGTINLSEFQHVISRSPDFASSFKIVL

| SMILES | outcome |
| --- | --- |
| CC(=O)Oc1c(C)c(C)c2c(c1C)CC[C@@](C)(CCC[C@H](C)CCC[C@H](C)CCCC(C)C)O2 | inactive |
| O=C(O)[C@@H]1CSCN1 | inactive |
| NS(=O)(=O)c1cc2c(cc1C(F)(F)F)NC(Cc1ccccc1)NS2(=O)=O (stereo not given) | inactive |
| COc1cc2[nH]c(=O)[nH]c(=O)c2cc1OC | inactive |
| Nc1ccc(S(=O)(=O)Nc2ccccc2)cc1 | inactive |
| Oc1cn2c(n1)Nc1ccc(Cl)c(Cl)c1C2 | inactive |
| CC1(C)S[C@@H]2[C@H](NC(=O)Cc3ccccc3)C(=O)N2[C@H]1C(=O)O (tested in a mixture with another compound) | inactive |
| CCN(CC)CCNC(C(=O)OCCC(C)C)c1ccccc1 (stereo not given) | inactive |
| Cc1cccc(Nc2cc(Cl)nc(SCC(=O)O)n2)c1C | inactive |
| O=c1cc[nH]c(=O)[nH]1 | inactive |
| CCN(CC)C(=O)Nc1ccc(OCC(O)CNC(C)(C)C)c(C(C)=O)c1 (stereo not given) | inactive |
| O=C(Oc1ccccc1C(=O)O)c1ccccc1O | inactive |
| CCCCOC(=O)c1ccc(O)cc1 | inactive |
| C[C@@H]1C[C@H]2[C@@H]3C[C@H](F)C4=CC(=O)C=C[C@]4(C)[C@@]3(F)[C@@H](O)C[C@]2(C)[C@@]1(O)C(=O)CO | inactive |
| O=C1Nc2ccc(Cl)cc2[C@@](C#CC2CC2)(C(F)(F)F)O1 | inactive |
| CC(O)COc1ccccc1 (stereo not given) | inactive |
| COc1ccc2c(c1)C(=O)N(CCc1ccc(S(=O)(=O)NC(=O)NC3CCCCC3)cc1)C(=O)C2(C)C | inactive |
| CC1(C)[C@@H]2CC[C@@]1(C)C(=O)C2 | inactive |
| CC(C)(C)NCC(O)COc1ccc(NC(=O)NC2CCCCC2)cc1 (stereo not given) | inactive |
| CCCCC/C(C=O)=C\c1ccccc1 | inactive |
| CC(=O)Oc1ccc(C2(c3ccc(OC(C)=O)cc3)C(=O)Nc3ccccc32)cc1 | inactive |
| CC(=O)O[C@@]12CO[C@@H]1C[C@H](O)[C@@]1(C)C(=O)[C@H](O)C3=C(C)[C@@H](OC(=O)[C@H](O)[C@@H](NC(=O)OC(C)(C)C)c4ccccc4)C[C@@](O)([C@@H](OC(=O)c4ccccc4)[C@H]21)C3(C)C | inactive |
| OCC(O)CN1CCN(c2ccccc2)CC1 (stereo not given) | inactive |
| COc1ccc2cc1Oc1ccc(cc1)C[C@H]1c3c(cc4c(c3Oc3cc5c(cc3OC)CCN(C)[C@@H]5C2)OCO4)CCN1C | inactive |
| C[C@H](N)[C@H](O)c1cccc(O)c1 | inactive |
| C[C@@H]1CCN(C(=O)[C@H](CCCN=C(N)N)NS(=O)(=O)c2cccc3c2NC[C@H](C)C3)[C@@H](C(=O)O)C1 | inactive |
| O=S(=O)(O)NC1CCCCC1 | inactive |
| O=C1NS(=O)(=O)c2ccccc21 | inactive |
| CC[C@@]1(c2ccccc2)NC(=O)N(C)C1=O | inactive |
| CC(=O)Nc1ccc(/C=N/NC(N)=S)cc1 | inactive |
